Results filed as inconclusive are left out. Unmarked numbers belong to inactive results. The source made the active and inactive calls. Calls follow the shape of the dose curve; as a rule, active = well fitted inhibition curve with a large enough effect; inconclusive = small, poorly fitted or top-dose-only effect; inactive = flat fitted curve, though single readings scatter.
Each compound was assayed against Calcium and integrin-binding protein 1 (Homo sapiens) (UniProt Q99828) (assay: Primary qHTS for Identification of Calcium Integrin Binding Protein 1 (CIB1) Competitor (AID 1508620; also: top concentration of the series differs between compounds)). Settings: CIB1-GST / FITC-alphaIIb peptide fluorescence polarization; series mostly up to 114 µM; activity change, negative = inhibition: at the top concentration.
Chain of Calcium and integrin-binding protein 1 (Homo sapiens) (Q99828 whole entry, looked up): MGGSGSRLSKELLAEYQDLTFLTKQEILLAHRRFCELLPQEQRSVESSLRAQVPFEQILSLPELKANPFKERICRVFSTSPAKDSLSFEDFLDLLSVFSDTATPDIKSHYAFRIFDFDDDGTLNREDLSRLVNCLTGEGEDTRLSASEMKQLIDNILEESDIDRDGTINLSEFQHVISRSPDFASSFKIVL
In short: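 Fluorescence polarization competition: GST-tagged CIB1 (1 uM final) preincubated with compound 15 min at room temperature, then FITC-labelled alphaIIb peptide (100 nM final) added. After 15 min at room temperature, polarization read at Ex 480/Em 540.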
% is scaled to controls: 0 for no effect and ±100 for the full control effect.

Structure (SMILES) | activity change, negative = inhibition [%] | Potency
CCOC(=O)c1ccoc1-c1ccc2ncnc(NCc3csc(C)n3)c2c1 | -3.63 | –
FC(F)(F)c1cc(-c2ccc(CNc3nc(-c4ccncc4)nc4ccccc34)cc2)ccn1 | 26.1 | –
Cc1c(P(=S)(c2ccccc2)c2ccccc2)c2ccccc2n1C(=O)Cc1ccccc1 | 0.757 | –
COc1ccc(C2Nc3ccccc3C(=O)N2Cc2ccccc2Cl)cc1COc1ccc(NC(C)=O)cc1 (stereo not given) | 6.11 | –
Cc1ccc(OCCn2c(CCNC(=O)CCN3CCCCC3)nc3ccccc32)cc1 | 3.12 | –
Cc1ccc(S(=O)(=O)Nc2cccc3cccnc23)c([N+](=O)[O-])c1 | -0.457 | –
O=C(CN(Cc1cccc2ccccc12)C1CC1)Nc1ccc(N2CCOCC2)cc1 | 5.3 | –
O=C(Nc1ccc2ccccc2c1)Nc1cccc(-c2ccncc2)n1 | 1.27 | –
N#Cc1ccc(-c2ccc(NC(=O)c3cccs3)cn2)cc1 | 2.08 | –
Oc1cc(Nc2ccncc2)cc2cccnc12 | -17.6 | –
COc1ccc(-c2csc(N3CCC(C(N)=O)CC3)n2)cc1 | -3.29 | –
Cc1ccc2nc3sc(C(=O)N4CCCCC4)cc3cc2c1 | 0.836 | –
FC(F)(F)c1ccc(N2CCN(C(=S)Nc3ccccn3)CC2)cc1 | -22.5 | –
COc1ccc(C2Nc3ccccc3C(=O)N2Cc2ccccc2)cc1COc1cccc(C(F)(F)F)c1 (stereo not given) | 1.96 | –
Cc1cc2c(s1)c1cnn(Cc3ccc(-c4ccccc4)cc3)c(=O)c1n2C | 0.444 | –
O=S1(=O)N=C(Sc2cc(C(F)(F)F)cc(C(F)(F)F)c2)c2ccccc21 | -13.3 | –
O=c1c2ccccc2nc2sc(NCc3ccc([S+](=O)([O-])c4ccccc4)cc3)nn12 | 13 | –
CC(=O)Nc1sc2c(c1-c1ccco1)CCNC2 | -14.5 | –
Nc1nnc(-c2cccc3ccccc23)o1 | 2.82 | –
Cc1ccc(N2C(=O)c3ccccc3C2=O)c(C)c1 | 6.62 | –

Structure (SMILES) | activity change, negative = inhibition [%] | Potency
COc1ccc(C(=O)N(Cc2ccccc2)Cc2cccs2)c(O)c1 | 1.63 | –
N#Cc1c(-c2ccccc2C(F)(F)F)nc2ccccc2c1NCc1ccc(-c2cccnc2)cc1 | 18.7 | –
CCOC(=O)c1ccc(-n2cccc2/C=C2\NC(=O)NC2=O)cc1 | -0.411 | –
CC(C)(C)OC(=O)n1c2ccsc2c2cnn(Cc3ccccc3F)c(=O)c21 | -2.96 | –
CSc1ccccc1-c1ncc(C)c(NCc2ccc(-c3cccnc3)cc2)n1 | -0.187 | –
O=S(=O)(c1ccc(Br)cc1)N1CCN(S(=O)(=O)c2ccc3c(c2)OCCO3)CC1 | 5.25 | –
O=C1c2ccccc2NC(c2ccc(-c3cccc(F)c3)o2)N1O (stereo not given) | -8.38 | –
O=C1CCCC2=C1C1(CCCC1)N=C(Nc1nc3cc(-c4ccccc4)ccc3o1)N2 | -15.8 | –
COc1ccc(NC(=O)c2cnn3c(C)cc(C)nc23)cc1F | 6.7 | –
O=C1CCc2cc([S+](=O)([O-])Nc3ccc(N[S+](=O)([O-])c4ccc5c(c4)CCC(=O)N5)cc3)ccc2N1 | 5.37 | –
COc1ccc(C2Nc3ccccc3C(=O)N2Cc2ccc3c(c2)OCO3)cc1COc1c(C)cc(NC(C)=O)cc1C (stereo not given) | -1.89 | –
Cc1cc(-c2nnc3n2CCCCC3)c(C)n1-c1ccccn1 | -4.95 | –
COc1ccc(S(=O)(=O)N2CCN(C(=O)C3COc4ccccc4O3)CC2)cc1 (stereo not given) | 3.19 | –
O=C(NCCc1nc2ccccc2n1CCCc1ccccc1)C1CCCCC1 | 3.45 | –
COc1ccc(C2Nc3ccccc3C(=O)N2Cc2ccccc2)cc1COc1ccc(C(N)=O)cc1 (stereo not given) | 3.92 | –
Oc1ccc(CNc2cc(C(F)(F)F)ccn2)c2cccnc12 | -0.856 | –
COc1ccccc1C1=Nn2c(COc3ccccc3)nnc2SC1 | – | inactive
COc1ccc(C2=Nn3c(nnc3-c3cc(OC)ccc3OC)SC2)c(OC)c1 | 1.36 | –
Cc1ccc(NC(=O)c2ccc3c(c2)CCC(=O)N3)cc1C | -0.11 | –
Cc1ccc(N[S+](=O)([O-])c2cc3c(cc2NC2CC2)NC(=O)CC3)cc1C | -7.22 | –

— PubChem BioAssay (NCATS)
